Test results as given in PubChem BioAssay AID1851 (National Center for Advancing Translational Sciences (NCATS), 2009).
Hit rate of the full screen: of about 16,000 compounds, about 4,000 (25%) were called active. Another 26% or so got no clear call; they are omitted. Only a sample is shown. A number with no mark means an inactive call. The call rests on the fitted dose curve; in most records, active means well fitted curve in the direction sought with a large enough effect; inconclusive means small, poorly fitted or top-dose-only effect, or effect the other way; inactive means no such curve, though single readings can be large or run the other way.

molecular target: Cytochrome P450 2C9 (Homo sapiens) (UniProt P11712); assay: Cytochrome panel assay with activity outcomes; settings: recombinant CYP, pro-luciferin dealkylation, luminescence, p450-cyp2c9; series mostly up to 57.1 µM
On the % scale 0 is the no-effect control and ±100 the full control effect.

Cytochrome P450 2C9 (Homo sapiens), sequence (P11712 whole entry, looked up): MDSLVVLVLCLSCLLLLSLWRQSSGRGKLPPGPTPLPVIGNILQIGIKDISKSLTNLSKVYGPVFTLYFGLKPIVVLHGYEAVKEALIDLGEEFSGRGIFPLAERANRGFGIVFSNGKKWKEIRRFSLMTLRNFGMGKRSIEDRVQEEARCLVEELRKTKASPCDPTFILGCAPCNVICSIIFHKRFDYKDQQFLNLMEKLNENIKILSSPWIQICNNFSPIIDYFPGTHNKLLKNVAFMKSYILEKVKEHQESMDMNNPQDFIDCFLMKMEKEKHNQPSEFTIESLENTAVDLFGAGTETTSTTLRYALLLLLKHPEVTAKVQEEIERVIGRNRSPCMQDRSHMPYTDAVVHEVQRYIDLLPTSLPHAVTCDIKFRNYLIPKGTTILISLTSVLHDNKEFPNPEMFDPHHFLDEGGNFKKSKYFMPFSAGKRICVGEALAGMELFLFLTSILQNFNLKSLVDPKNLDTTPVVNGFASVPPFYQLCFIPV

Structure (SMILES) | activity, negative = inhibition | AC50
Cc1c(N(C)C)c(=O)n(-c2ccccc2)n1C | – | inactive
CCn1c(SCC(=O)OC)nnc1C1CCCCC1 | – | inactive
CC(C)=CCC/C(C)=C/CO/N=C1/C[C@@H](O)[C@@H](O)[C@@H]2[C@@H]3C(=O)N(Cc4ccccc4)C(=O)[C@H]3CC[C@@H]12 | 24.4% [at 11.4 µM] | –
CCCc1c(OCCCOc2ccc(OCC(=O)O)cc2)ccc(CC=O)c1O | – | inactive
Cc1cccc(C)c1NC(=O)/C(C#N)=C/c1cccs1 | – | 11.2 µM (active)
N#CCCn1c(=O)c(-c2cc(F)cc(F)c2)nc2cnc(Nc3ccccc3)nc21 | – | inactive
Cc1cc(C)n(-c2nnc(C)n2/N=C/c2ccccc2OCc2ccccc2Cl)n1 | – | 8.91 µM (active)
COc1ccc(S(=O)(=O)N2CCC(N3CCCCC3)CC2)cc1 | – | inactive
CC(O)(P(=O)(O)O)P(=O)(O)O | – | inactive
CCCn1nnnc1-c1cc(Cl)cc(Cl)c1 | – | inactive
CC1(C)CC(=O)C2=C(C1)Nc1cc3c(cc1C2c1ccc(F)cc1)OCO3 (stereo not given) | – | 4.47 µM (active)
COc1ccc(/C=N\NC(=O)O)cc1 | -7.71% [at 11.4 µM] | –
CN(C)c1ncc2nc(-c3cc(F)cc(F)c3)c(=O)n(C[C@H]3CCCO3)c2n1 | – | inactive
CN(C)c1ccc(/C=C2/C(=O)N(c3ccc([N+](=O)[O-])cc3)N=C2N2CCOCC2)cc1 | – | inactive
Cc1cnc(CNc2ccnc(-c3ccccc3C)n2)cn1 | 11.5% [at 2.29 µM] | –
Cn1c(=O)c(-c2ccccc2)nc2cncnc21 | – | inactive
CC(=O)N1N=C(c2cccc([N+](=O)[O-])c2)OC1c1ccccc1Cl (stereo not given) | – | 0.891 µM (active)
CNc1nc(-c2cccc(C#N)c2)nc2ccccc12 | -18.8% [at 2.29 µM] | –
COc1ccc2c(c1)C(c1ccc([N+](=O)[O-])cc1)=NNC(c1ccco1)=N2 | – | 14.1 µM (active)
COc1ccc(Oc2ncc3nc(-c4cccs4)c(=O)n(Cc4cccc(OC)c4)c3n2)cc1 | – | 1 µM (active)

Structure (SMILES) | activity, negative = inhibition | AC50
Cc1ccc(C)c(-c2nn(-c3cc(N4CCN(CCO)CC4)ccc3[N+](=O)[O-])c(=O)c3ccccc23)c1 | – | 12.6 µM (active)
Nc1ncnc2c1c(-c1ccc(Oc3ccccc3)cc1)cn2C1CCCC1 | – | 31.6 µM (active)
COc1ccc(C(F)(F)F)cc1N/C=C\c1nnnn1-c1ccccc1 | – | 4.47 µM (active)
Cc1ccc(S(=O)(=O)N[C@H]2COC(=O)C/C=C\[C@@H](C)[C@H](NS(=O)(=O)c3ccc(C)cc3)COC(=O)[C@H](C)NC(=O)C/C=C\[C@H]2C)cc1 | 15.4% [at 11.4 µM] | –
CCC(Sc1nc2cc3c(cc2c(=O)n1Cc1ccco1)OCO3)C(=O)Nc1ccccc1OC (stereo not given) | – | 0.631 µM (active)
CCC(=O)OCN1C(=O)C=CC1=O | 22.6% [at 11.4 µM] | –
CC(Sc1nc(-c2ccccc2)cc(C(F)(F)F)n1)C(=O)N1CCCCC1 (stereo not given) | – | 8.91 µM (active)
CCOc1cc(CC(=O)N[C@@H](CC(C)C)c2ccccc2N2CCCCC2)ccc1C(=O)O | -5.99% [at 25.6 µM] | –
C#CCSc1nnc(-c2sc3ccccc3c2Cl)o1 | – | inactive
COc1ccccc1CNc1cc(-c2cccnc2)ncn1 | -0.576% [at 2.29 µM] | –
O=C(NC(NC(=S)Nc1cc(Cl)ccc1Cl)C(Cl)(Cl)Cl)c1ccco1 (stereo not given) | – | 0.0447 µM (active)
O=C(c1cc2sccc2n1Cc1ccccc1)N1CCN(c2nc3ccccc3s2)CC1 | – | 2.82 µM (active)
O=C(c1coc2ccccc2c1=O)N1CCN(c2cccc(C(F)(F)F)c2)CC1 | – | 12.6 µM (active)
COc1ccccc1-c1cc(C(F)(F)F)nc(S(=O)(=O)CCCC(=O)NC(C)C)n1 | – | inactive
COC(=O)[C@@]1(Cc2ccc(F)cc2)[C@H]2c3cc(C(=O)N4CCCC4)n(Cc4ccccc4)c3C[C@H]2CN1C(=O)c1ccccc1 | – | 3.98 µM (active)
CC(C)NC[C@H](O)c1ccc2ccccc2c1 | – | inactive
COc1cc(OC)c(C(=O)CCCCN2CCC3(CC2)NC(=O)NC3=O)cc1NS(=O)(=O)c1ccc(C(F)(F)F)cc1 | – | inactive
Cc1noc(C)c1-c1nc(NCc2cccs2)c2ccccc2n1 | -11.4% [at 2.29 µM] | –
CN(C)C(=O)c1ccc(-c2ccc3ncnc(Nc4ccc(F)cc4)c3c2)cc1 | 6.1% [at 2.29 µM] | –
Clc1ccc2c(c1)C(N1CCNCC1)=Nc1ccccc1O2 | -8.46% [at 25.6 µM] | –

Structure (SMILES) | activity, negative = inhibition | AC50
CC(=O)OCC1=C(C(=O)O)N2C(=O)[C@@H](NC(=O)CSc3ccncc3)[C@@H]2SC1 | – | inactive
CCOC(=O)/C(C(N)=NCCCO)=C(/O)c1ccccc1 | – | inactive
CC1(C)S[C@@H]2[C@H](NC(=O)[C@@H](N)c3ccccc3)C(=O)N2[C@H]1C(=O)O[C@H]1OC(=O)c2ccccc21 | – | inactive
S=C(S)NCCCn1ccnc1 | – | 2 µM (active)
CCCC[S@@](=N)(=O)CC[C@@H](N)C(=O)O | – | inactive
NCCSSCCN | – | inactive
O=c1cc(CN2CCN(c3ccc(F)cc3)CC2)c2cc3c(cc2o1)CCCC3 | – | inactive
CN1CCC[C@@H]1CCO[C@](C)(c1ccccc1)c1ccc(Cl)cc1 | – | inactive
CCCCNc1nc(SC)nc2nc[nH]c12 | -18.3% [at 11.4 µM] | –
CC(C)c1ccccc1-n1c(SCC(=O)N2CCN(c3ccccc3)CC2)nnc1-c1cccnc1 | – | 11.2 µM (active)
CCCC(O)(CCC)C(=O)NN1CCCCC1 | – | inactive
CN1CCCN(C)C1c1cc([N+](=O)[O-])ccc1O | -15.9% [at 11.4 µM] | –
COCCN(C(=O)c1ccco1)c1nnc(-c2ccc(OC)cc2)s1 | – | 28.2 µM (active)
c1nc(N2CCNCC2)c2cc(-c3ccc4c(c3)OCO4)ccc2n1 | 14.4% [at 2.29 µM] | –
O=C1CCc2cc(OCCCCc3nnnn3C3CCCCC3)ccc2N1 | – | inactive
Cc1ccc(C(=O)CNc2nc3c(c(=O)[nH]c(=O)n3C)n2Cc2ccccc2)cc1 | – | 0.891 µM (active)
CCCC(=O)NC(Nc1ccccc1F)C(Cl)(Cl)Cl (stereo not given) | – | 8.91 µM (active)
CCOC(=O)c1nc(N)sc1C(=O)OCC | – | inactive
C/C(=N\N1CCN(C2c3ccccc3-c3ccccc32)CC1)c1cccnc1 | – | 0.562 µM (active)
O=S(=O)(NCc1cn2ccsc2n1)c1ccc(Oc2ccccc2)cc1 | – | 7.08 µM (active)
